Potency and outcome data for seven compounds are collected here from PubChem BioAssay (Tox21).

A number with no mark means an inactive call. Results filed as inconclusive are left out. Active and inactive are the calls of the source. Unless noted, calls come from the whole dose curve; as a rule, active = well fitted curve in the direction sought with a large enough effect in the repeat runs; inconclusive = weak or mixed curves; inactive = no such curve, though single readings can be large; an effect the other way counts as inactive or inconclusive.

Assay [1] deals with Progesterone receptor (Homo sapiens) (UniProt P06401). Kind of assay: qHTS assay to identify small molecule agonists of the progesterone receptor (PR) signaling pathway (AID 1346784; calls by dose curve; note: nearly all actives have a fitted effect of over 30% in size). The essentials: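 Cells (PR-UAS-bla HEK 293T, GripTite) were plated in assay medium containing 2% charcoal-stripped FBS and incubated 6 hr. Test compounds in DMSO were added for 16 hr at 37C. FRET substrate was then loaded for 2 hr at room temperature before fluorescence reading.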
(qHTS replaces the single test concentration by a dilution series.)

Assay [2] has the same target. Briefly: qHTS assay to identify small molecule antagonists of the progesterone receptor (PR) signaling pathway (AID 1346795; active = well fitted inhibition curve with a large enough effect in the signal ratio in the repeat runs, not every such curve was filed as active; the % refers to the signal ratio; note: potency is the fitted concentration of half-maximal effect). In short, it runs like this: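 Antagonist mode: compounds tested against 1 nM (final) promegestone stimulation in HEK293T cells expressing PR-UAS-bla reporter, 16 hr at 37C, 5% CO2; beta-lactamase activity detected via B/G FRET substrate after 2 hr at room temperature.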

Assay [3] in a line: qHTS assay to identify small molecule antagonists of the progesterone receptor (PR) signaling pathway - cell viability counter screen (AID 1346798). Note: series mostly up to about 92 µM; nearly all actives have a fitted effect of over 50% in size. In short, it runs like this:
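Counter screen for cytotoxicity: viability of PR-UAS-bla HEK293T cells was measured with CellTiter-Glo luminescence following 16 hr compound exposure in the presence of R5020.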

Assay [4] is described as follows: qHTS assay to identify small molecule agonists of the progesterone receptor (PR) signaling pathway - cell viability counter screen (AID 1346799; calls by dose curve; note: nearly all actives have a fitted effect of over 45% in size). The essentials: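 Cells (PR-UAS-bla HEK293T) are plated at 3,000/well in 2% charcoal-stripped FBS medium, rested 6 hr, dosed and incubated 16 hr at 37C. CellTiter-Glo is then added and luminescence measured after 30 min at room temperature.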

Assay [5] in a line: qHTS assay to identify small molecule antagonists of the TGF-beta/Smad signaling pathway - cell viability counter screen (AID 1346824). Note: nearly all actives have a fitted effect of over 50% in size. In short, it runs like this:
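Cytotoxicity counter-screen run in the same wells as the beta-lactamase Smad reporter read: CellTiter-Glo luminescence after 30 min at room temperature. HEK 293T SBE-bla cells had 5 hr compound exposure at 37 C with TGF-beta1 (0.25 ng/mL stock).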

A short description of assay [6]: qHTS assay to identify small molecule agonists of the TGF-beta/Smad signaling pathway - cell viability counter screen (AID 1346829). Note: top concentration of the series differs between compounds; nearly all actives have a fitted effect of over 45% in size. The essentials:
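SBE-bla HEK 293T cells plated overnight, compound exposure 5 hr at 37 C. Viability read in the same wells by CellTiter-Glo luminescence after 30 min at room temperature, following the beta-lactamase read.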

Assay [7] can be described thus: qHTS assay to identify small molecule agonists of the TGF-beta/Smad signaling pathway (AID 1346859; active = well fitted activation curve with a large enough effect in the signal ratio in the repeat runs, not every such curve was filed as active; the % refers to the signal ratio; note: series mostly up to about 77 µM). In short, it runs like this:
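Reporter line: HEK 293T with stably integrated SBE-controlled beta-lactamase. Compound exposure lasts 5 hr at 37 C and 5% CO2; substrate loading follows for 2 hr at room temperature, with emission read at 460 and 530 nm.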

The nature of assay [8]: Human pregnane X receptor (PXR) small molecule agonists, qHTS cell viability counter screen (AID 1346977). Note: nearly all actives have a fitted effect of over 50% in size. The essentials: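 Cytotoxicity counter screen run in the same wells as the PXR luciferase assay, using PXR-Luc HepG2 cells in charcoal-stripped serum medium. Viability: CellTiter-Fluor fluorescence after 24hr compound treatment.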
Assay [9] is described as follows: Caspase-3/7 induction in HepG2 cells by small molecules, qHTS assay (AID 1346978). Note: nearly all actives have a fitted effect of over 15% in size. Note: potency is the fitted concentration of half-maximal effect. The essentials:
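Caspase-3/7 induction was measured by Caspase-Glo 3/7 luminescence (30 min, room temperature) after a 17 hr compound exposure of wild-type HepG2 cells seeded at 2,000 per well and pre-incubated 5 hr.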

Assay [10] can be described thus: Caspase-3/7 induction in CHO-K1 cells by small molecules, qHTS cell viability counter screen (AID 1346979). Note: nearly all actives have a fitted effect of over 35% in size. The essentials:
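Cytotoxicity counter screen run in parallel with the caspase-3/7 assay: CHO-K1 cells, 16hr compound treatment at 37C, then CellTiter-Fluor for 1hr before fluorescence reading.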

Assay [11] in a line: Caspase-3/7 induction in CHO-K1 cells by small molecules, qHTS assay (AID 1346980). Note: nearly all actives have a fitted effect of over 15% in size. In short, it runs like this: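 Luminescent Caspase-Glo 3/7 read (30min, room temperature) quantified apoptosis induction. Cells were wild-type CHO-K1, treated with compound for 17hr at 37 C and 5% CO2.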
The nature of assay [12]: Caspase-3/7 induction in HepG2 cells by small molecules, qHTS cell viability counter screen (AID 1346981). Note: series mostly up to about 92 µM; nearly all actives have a fitted effect of over 30% in size. In short, it runs like this: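 HepG2, WT, 2,000 cells/well; 5 hr pre-incubation 37 C/5% CO2; compound pin-transferred from DMSO; 16 hr exposure; CellTiter-Fluor, 1 hr; fluorescence read.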
Assay [13] has as its target Nuclear receptor subfamily 1 group I member 2 (Homo sapiens) (UniProt O75469). Briefly: Human pregnane X receptor (PXR) small molecule agonists, qHTS assay (AID 1346982). Note: nearly all actives have a fitted effect of over 35% in size. Note: potency is the fitted concentration of half-maximal effect. In short, it runs like this:
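Luciferase signal from ONE-Glo (30 min, room temperature) measured activation of hPXR-driven CYP3A4 reporter expression in PXR-Luc HepG2 cells treated with compounds for 24 hr at 37 C.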

Assay [14] has as its target Cytochrome P450 2C19 (Homo sapiens) (UniProt P33261). Briefly: Cytochrome P450 Family 2 Subfamily C Member 19 (CYP2C19) small molecule antagonists: luciferase reporter qHTS assay (AID 1671197). Note: nearly all actives have a fitted effect of over 65% in size. Note: potency is the fitted concentration of half-maximal effect. The essentials:
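P450-Glo CYP2C19 system: enzyme-substrate mix with compound 10 min at room temperature, then NADPH regeneration solution, 1 h at 37C. Proluciferin-to-luciferin conversion detected by luminescence after 20 min with detection reagent; ketoconazole as positive control.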

Assay [15] deals with Thyrotropin-releasing hormone receptor (Homo sapiens) (UniProt P34981). Briefly: qHTS assay to identify small molecule antagonists of the thyrotropin-releasing hormone receptor (TRHR) signaling pathway (AID 1346877; active = well fitted inhibition curve with a large enough effect in the repeat runs, not every such curve was filed as active; note: series mostly up to about 51 µM). In short, it runs like this: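 Intracellular calcium fluorescence, read kinetically every second over 3 min, reports TRH-evoked signalling in HEK293 cells carrying TRHR. Test compounds were added 5 min ahead of a 1 nM TRH challenge.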

Assay [16] shares this target. Kind of assay: qHTS assay to identify small molecule agonists of the thyrotropin-releasing hormone receptor (TRHR) signaling pathway (AID 1346891; calls by dose curve;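 note: HEK293 cells expressing TRHR with calcium dye readout; series mostly up to about 58 µM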). In short, it runs like this: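 Cells: TRHR-Hek293, seeded and incubated 18 h. Dye loading: 2 h at 37 °C. Compound added from DMSO stock by pin tool. Read-out: kinetic calcium fluorescence over 3 min.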
The target of assay [17] is Cytochrome P450 2D6 (Homo sapiens) (UniProt P10635). Briefly: Cytochrome P450 Family 2 Subfamily D Member 6 (CYP2D6) small molecule antagonists: luciferase reporter qHTS assay (AID 1671196). Note: nearly all actives have a fitted effect of over 50% in size. Note: potency is the fitted concentration of half-maximal effect. The essentials: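 Read-out is luminescence from luciferin formed by CYP2D6 turnover of a proluciferin substrate, recorded as relative luminescence units. Reactions ran 1 h at room temperature after NADPH regeneration solution was added.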
For orientation: Reporter assays use an easily measured gene product as a stand-in for the process of interest.

Sequence of Thyrotropin-releasing hormone receptor (Homo sapiens) (P34981 whole entry, looked up): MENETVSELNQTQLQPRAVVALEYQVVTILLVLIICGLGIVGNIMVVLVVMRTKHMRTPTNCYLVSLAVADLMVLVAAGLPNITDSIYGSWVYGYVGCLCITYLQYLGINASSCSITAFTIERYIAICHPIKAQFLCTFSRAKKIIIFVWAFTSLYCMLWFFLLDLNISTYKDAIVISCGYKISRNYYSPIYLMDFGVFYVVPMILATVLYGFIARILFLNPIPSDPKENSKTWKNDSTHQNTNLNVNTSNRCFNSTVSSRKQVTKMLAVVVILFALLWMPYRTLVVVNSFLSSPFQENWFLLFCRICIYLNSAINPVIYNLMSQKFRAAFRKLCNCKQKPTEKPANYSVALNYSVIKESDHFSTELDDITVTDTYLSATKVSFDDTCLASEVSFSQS
Sequence of Progesterone receptor (Homo sapiens) (P06401 whole entry, looked up): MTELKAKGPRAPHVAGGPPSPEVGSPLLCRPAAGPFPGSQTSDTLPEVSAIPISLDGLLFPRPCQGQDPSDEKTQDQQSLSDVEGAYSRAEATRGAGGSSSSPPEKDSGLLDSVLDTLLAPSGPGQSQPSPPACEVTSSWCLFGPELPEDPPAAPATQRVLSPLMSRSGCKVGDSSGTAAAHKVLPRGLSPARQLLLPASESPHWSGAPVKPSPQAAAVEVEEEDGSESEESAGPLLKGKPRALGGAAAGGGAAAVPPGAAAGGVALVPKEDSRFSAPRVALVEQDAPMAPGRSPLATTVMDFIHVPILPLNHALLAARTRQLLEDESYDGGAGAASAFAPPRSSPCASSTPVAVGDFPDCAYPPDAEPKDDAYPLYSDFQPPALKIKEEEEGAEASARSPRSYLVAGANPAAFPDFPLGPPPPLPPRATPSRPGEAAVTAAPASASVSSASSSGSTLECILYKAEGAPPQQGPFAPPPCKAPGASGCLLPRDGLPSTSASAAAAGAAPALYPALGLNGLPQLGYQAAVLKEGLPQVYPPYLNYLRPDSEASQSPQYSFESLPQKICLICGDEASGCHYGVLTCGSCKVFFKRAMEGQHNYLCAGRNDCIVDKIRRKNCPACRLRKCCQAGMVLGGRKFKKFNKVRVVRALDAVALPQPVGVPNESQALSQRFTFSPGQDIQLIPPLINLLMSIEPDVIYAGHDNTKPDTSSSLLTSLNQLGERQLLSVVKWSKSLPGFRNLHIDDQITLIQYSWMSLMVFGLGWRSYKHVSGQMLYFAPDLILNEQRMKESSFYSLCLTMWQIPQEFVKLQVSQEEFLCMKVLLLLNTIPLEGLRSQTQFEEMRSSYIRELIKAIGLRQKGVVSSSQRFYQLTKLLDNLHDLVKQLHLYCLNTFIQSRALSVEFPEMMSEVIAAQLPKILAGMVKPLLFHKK
Sequence of Cytochrome P450 2C19 (Homo sapiens) (P33261 whole entry, looked up): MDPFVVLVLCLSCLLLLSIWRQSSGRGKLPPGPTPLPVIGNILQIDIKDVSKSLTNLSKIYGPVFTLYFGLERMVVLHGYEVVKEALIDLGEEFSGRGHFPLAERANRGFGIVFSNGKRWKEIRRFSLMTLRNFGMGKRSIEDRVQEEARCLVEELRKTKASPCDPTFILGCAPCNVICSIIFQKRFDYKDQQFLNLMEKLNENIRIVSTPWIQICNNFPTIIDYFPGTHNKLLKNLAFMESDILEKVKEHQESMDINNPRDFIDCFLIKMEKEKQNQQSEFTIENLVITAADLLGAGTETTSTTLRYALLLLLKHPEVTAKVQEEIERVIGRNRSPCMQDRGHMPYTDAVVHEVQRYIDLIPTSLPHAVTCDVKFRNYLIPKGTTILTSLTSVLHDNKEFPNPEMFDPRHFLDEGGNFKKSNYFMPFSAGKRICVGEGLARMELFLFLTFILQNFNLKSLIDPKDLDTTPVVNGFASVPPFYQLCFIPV
Sequence of Nuclear receptor subfamily 1 group I member 2 (Homo sapiens) (O75469 whole entry, looked up): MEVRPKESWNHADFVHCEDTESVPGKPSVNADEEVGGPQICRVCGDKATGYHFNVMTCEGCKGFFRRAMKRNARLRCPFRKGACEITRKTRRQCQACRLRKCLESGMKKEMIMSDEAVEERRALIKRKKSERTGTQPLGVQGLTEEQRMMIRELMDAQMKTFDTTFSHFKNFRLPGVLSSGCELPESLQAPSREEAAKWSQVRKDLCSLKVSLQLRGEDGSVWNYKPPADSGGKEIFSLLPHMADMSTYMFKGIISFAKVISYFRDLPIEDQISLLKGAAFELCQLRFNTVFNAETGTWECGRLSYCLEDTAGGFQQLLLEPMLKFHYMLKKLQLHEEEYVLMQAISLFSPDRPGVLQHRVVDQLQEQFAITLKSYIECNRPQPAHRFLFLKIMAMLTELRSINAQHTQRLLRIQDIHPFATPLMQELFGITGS
Sequence of Cytochrome P450 2D6 (Homo sapiens) (P10635 whole entry, looked up): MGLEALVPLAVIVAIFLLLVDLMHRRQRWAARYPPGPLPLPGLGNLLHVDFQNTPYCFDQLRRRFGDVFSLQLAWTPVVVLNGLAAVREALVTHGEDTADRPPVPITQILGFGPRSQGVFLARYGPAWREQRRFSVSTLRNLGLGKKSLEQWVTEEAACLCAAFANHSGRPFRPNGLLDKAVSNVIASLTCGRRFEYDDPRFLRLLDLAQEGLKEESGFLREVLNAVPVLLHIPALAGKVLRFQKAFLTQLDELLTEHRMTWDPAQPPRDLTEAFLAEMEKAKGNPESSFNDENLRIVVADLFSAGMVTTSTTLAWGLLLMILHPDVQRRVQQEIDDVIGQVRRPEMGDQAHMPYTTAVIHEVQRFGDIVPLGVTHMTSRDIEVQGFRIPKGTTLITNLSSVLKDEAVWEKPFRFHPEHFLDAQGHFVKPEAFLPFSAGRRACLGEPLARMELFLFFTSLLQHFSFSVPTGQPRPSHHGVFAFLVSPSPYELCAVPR

`O=C(OCC1(COC(=O)c2cccnc2)CCCC(COC(=O)c2cccnc2)(COC(=O)c2cccnc2)C1O)c1cccnc1`: the Potency entry in assay [1], in [2], in assay [3], in assay [4], in [8] and in assay [9] was “inactive” in each case. The Potency entry in assay [10], in [12] and in assay [13] was “inactive” throughout. For the same compound, the compound was called inactive in assay [5], in [6], in [7] and in assay [11]. Besides, in assay [14], the Potency is 38.9 µM (active).
Turning to `CC(=O)c1ccc2c(c1)Cc1ccccc1-2`, the Potency result in assay [1], in assay [3], in [4], in assay [9], in assay [10] and in [12] was “inactive” in each case. Further, the figures for the Potency in [2], in [13] and in [14] were 12.2 µM (active), 54.5 µM (active) and 20 µM (active), respectively. Besides, the call in assay [5], in assay [6], in [15], in assay [16] and in [11] was inactive.
With `Cc1ccccc1C(=O)Nc1ccc(C(=O)N2CCCC(N(C)C)c3ccccc32)cc1` (stereo unspecified), the Potency entry in [1], in assay [2], in assay [3], in [4], in assay [12] and in assay [17] was “inactive” each time. Further, in assay [14], the Potency entry was “inactive”. In addition, the result in assay [5], in [6], in [7], in assay [16] and in assay [11] was inactive. Further, the Potency in [9] was 3.76 µM (active); in assay [13], 0.298 µM (active).
In the case of `CN=C(NC#N)Nc1ccc(C2=NNC(=O)CC2C)cc1` (stereo unspecified), the Potency result in [1], in assay [2], in assay [3], in assay [4], in [8] and in assay [9] was “inactive” throughout. The Potency entry in [12], in assay [17] and in assay [14] was “inactive” throughout. Also, the compound was classed as inactive in [5], in assay [6], in [7] and in assay [11].
`CCOc1cc([N+](=O)[O-])c(OCC)cc1N1CCOCC1`: the Potency entry in [1], in assay [3], in assay [4], in [8], in [17] and in assay [14] was “inactive” in each case. Further, the Potency in assay [2] was 27.3 µM (active); in [13], 30.6 µM (active). The compound was called inactive in [5], in [6], in assay [15] and in assay [11].
Turning to `CC(=O)Nc1cccc(C)c1`, the Potency entry in assay [1], in assay [2], in assay [3], in [4], in assay [8] and in assay [9] was “inactive” in each case. Besides, the Potency entry in assay [10], in assay [12], in assay [13] and in [17] was “inactive” each time. Moreover, the compound was classed as inactive in assay [5], in [6], in assay [7] and in assay [11]. The Potency in assay [14] is 71.3 µM (active).
`O=C1c2ccccc2C(=O)c2cc(S(=O)(=O)O)ccc21`: the Potency entry in assay [1], in assay [2], in [3], in [4], in assay [8] and in [9] was “inactive” in each case. Moreover, the Potency entry in assay [12] was “inactive”. For the same compound, the call in [5], in assay [6], in [15] and in assay [11] was inactive. In addition, the Potency in [13] was 48.7 µM (active); in assay [17], 40.1 µM (active); in assay [14], 31.8 µM (active).
